Legend:
Assay in all cases: log2 ratio of Biotin-Ahx-Ub-VS probe labelling (fragment/DMSO); higher = less target engagement (more negative = stronger competition), active = hit call of the paper (q ≤ 0.05, log2 ratio ≤ -1)
Conditions in all cases: compound concentration: 200 uM; treatment time: 3 h
USP34 = USP34 (UniProt Q70CQ2)
Procedure, shortened: (§1)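 Average log2 ratios of fragment over vehicle were obtained by unpaired t-test from global-median-normalised Spectronaut label-free quantities. Proteins with ≥2 unique peptides were included. HEK293T lysate (495 µg per sample) was treated in triplicate with fragment at 200 µM or vehicle for 3 h, then with Biotin-Ahx-Ub-VS at 0.5 µM final for 1 h, and labelled DUBs were NeutrAvidin-enriched and run by diaPASEF LC-MS/MS.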

USP36 = biological target: T1, USP36 (UniProt Q9P275)
T1 sequence (whole entry): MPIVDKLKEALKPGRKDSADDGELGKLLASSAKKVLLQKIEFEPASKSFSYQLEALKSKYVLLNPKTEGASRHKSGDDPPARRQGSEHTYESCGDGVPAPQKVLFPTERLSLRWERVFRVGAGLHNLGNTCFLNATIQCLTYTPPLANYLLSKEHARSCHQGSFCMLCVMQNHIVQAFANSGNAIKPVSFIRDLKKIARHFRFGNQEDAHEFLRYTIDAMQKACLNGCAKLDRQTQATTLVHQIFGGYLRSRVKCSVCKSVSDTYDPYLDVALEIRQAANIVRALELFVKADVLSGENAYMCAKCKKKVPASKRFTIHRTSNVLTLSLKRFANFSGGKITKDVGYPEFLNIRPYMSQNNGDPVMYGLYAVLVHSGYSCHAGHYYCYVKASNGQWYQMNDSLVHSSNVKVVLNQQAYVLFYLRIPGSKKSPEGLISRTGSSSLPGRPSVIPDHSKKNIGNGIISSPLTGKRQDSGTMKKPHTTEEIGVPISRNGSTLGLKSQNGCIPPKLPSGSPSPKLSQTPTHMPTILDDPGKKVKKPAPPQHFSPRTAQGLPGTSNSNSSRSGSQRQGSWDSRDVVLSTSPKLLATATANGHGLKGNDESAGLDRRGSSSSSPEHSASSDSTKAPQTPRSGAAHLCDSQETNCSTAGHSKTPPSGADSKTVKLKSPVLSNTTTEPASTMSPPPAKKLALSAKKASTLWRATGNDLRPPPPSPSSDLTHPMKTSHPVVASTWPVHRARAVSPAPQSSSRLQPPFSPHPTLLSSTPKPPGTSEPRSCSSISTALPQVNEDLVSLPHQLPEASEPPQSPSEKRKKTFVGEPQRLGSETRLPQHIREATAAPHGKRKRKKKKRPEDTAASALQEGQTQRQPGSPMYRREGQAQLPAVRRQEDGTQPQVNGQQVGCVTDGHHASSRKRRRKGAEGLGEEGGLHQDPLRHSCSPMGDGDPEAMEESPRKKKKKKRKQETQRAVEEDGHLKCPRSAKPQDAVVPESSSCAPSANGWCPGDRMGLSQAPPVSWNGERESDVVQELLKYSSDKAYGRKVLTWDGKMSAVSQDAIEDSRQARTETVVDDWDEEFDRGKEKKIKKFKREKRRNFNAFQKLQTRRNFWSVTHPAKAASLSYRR
Procedure, shortened: as §1

USP38 = biological target: T2, USP38 (UniProt Q8NB14)
T2 sequence (whole entry): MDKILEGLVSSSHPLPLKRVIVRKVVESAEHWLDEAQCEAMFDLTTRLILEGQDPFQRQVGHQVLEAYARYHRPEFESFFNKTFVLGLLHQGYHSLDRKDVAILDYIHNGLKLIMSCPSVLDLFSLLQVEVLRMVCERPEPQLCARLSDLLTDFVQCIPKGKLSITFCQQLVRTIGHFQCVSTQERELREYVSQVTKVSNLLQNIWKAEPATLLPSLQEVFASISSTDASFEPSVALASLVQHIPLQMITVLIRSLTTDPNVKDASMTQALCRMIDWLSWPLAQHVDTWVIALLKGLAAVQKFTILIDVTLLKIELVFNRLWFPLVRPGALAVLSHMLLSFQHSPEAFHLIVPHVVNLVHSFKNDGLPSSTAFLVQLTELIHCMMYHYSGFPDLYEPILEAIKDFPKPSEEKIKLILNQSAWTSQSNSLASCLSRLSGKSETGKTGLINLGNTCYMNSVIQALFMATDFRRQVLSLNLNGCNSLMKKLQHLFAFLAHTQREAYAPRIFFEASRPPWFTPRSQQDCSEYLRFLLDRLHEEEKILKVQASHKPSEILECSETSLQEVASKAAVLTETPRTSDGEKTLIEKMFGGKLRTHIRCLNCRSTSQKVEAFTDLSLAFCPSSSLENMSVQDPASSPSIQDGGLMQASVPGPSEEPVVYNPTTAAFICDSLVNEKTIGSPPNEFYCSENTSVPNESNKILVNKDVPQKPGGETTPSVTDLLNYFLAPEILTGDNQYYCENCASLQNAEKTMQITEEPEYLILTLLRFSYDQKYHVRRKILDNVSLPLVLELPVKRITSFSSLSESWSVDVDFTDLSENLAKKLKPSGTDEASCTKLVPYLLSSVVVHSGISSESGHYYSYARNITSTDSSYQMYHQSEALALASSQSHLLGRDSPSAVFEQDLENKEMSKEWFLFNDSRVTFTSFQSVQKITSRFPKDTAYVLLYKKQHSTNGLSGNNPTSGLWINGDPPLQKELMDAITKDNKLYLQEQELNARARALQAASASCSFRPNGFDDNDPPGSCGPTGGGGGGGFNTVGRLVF
Procedure, shortened: as §1

USP39 = biological target: T3, USP39 (UniProt Q53GS9)
T3 sequence (whole entry): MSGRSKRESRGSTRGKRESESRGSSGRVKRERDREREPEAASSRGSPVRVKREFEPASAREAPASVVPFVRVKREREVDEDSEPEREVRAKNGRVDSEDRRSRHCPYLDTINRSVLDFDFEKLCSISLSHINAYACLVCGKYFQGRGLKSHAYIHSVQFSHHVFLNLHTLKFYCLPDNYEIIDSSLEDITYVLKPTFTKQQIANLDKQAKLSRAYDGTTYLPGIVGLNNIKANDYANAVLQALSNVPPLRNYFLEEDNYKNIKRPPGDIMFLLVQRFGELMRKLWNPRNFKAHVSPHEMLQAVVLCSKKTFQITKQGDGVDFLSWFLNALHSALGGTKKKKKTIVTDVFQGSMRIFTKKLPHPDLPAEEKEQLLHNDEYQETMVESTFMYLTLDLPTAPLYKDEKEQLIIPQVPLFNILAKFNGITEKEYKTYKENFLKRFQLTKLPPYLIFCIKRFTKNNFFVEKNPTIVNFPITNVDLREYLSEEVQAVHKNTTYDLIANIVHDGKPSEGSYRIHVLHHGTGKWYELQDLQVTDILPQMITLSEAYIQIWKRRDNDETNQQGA
Procedure, shortened: as §1

USP4 = biological target: T4, USP4 (UniProt Q13107)
T4 sequence (whole entry): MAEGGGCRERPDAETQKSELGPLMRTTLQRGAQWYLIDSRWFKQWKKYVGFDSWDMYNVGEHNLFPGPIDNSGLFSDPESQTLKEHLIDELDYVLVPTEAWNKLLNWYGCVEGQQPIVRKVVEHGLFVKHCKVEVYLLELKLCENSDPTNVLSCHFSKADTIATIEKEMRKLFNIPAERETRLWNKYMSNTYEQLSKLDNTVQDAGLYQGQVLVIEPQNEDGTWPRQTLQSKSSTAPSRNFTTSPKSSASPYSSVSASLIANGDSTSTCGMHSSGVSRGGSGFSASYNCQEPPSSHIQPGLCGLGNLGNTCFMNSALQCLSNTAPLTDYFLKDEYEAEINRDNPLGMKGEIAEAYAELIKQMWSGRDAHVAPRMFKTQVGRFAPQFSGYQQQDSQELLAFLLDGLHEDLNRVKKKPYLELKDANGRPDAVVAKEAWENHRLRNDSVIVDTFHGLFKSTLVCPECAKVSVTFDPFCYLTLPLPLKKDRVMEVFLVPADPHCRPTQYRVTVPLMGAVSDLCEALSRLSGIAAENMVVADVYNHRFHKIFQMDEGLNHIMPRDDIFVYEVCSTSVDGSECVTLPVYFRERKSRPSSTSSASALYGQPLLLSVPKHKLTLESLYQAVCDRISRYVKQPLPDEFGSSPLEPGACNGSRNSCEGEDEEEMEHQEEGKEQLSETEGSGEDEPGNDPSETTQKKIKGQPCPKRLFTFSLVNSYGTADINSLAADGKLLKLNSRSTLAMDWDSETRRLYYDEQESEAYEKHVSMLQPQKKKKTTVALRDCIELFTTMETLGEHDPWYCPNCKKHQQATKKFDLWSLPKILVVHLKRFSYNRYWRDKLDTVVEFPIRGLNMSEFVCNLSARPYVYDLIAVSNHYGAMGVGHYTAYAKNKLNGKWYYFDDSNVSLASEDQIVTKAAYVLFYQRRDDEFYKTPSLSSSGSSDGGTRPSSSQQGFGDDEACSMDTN
Procedure, shortened: as §1

Measured: log2 ratio of Biotin-Ahx-Ub-VS probe labelling

Chain of USP34 (Q70CQ2 whole entry, the tested form may be a part): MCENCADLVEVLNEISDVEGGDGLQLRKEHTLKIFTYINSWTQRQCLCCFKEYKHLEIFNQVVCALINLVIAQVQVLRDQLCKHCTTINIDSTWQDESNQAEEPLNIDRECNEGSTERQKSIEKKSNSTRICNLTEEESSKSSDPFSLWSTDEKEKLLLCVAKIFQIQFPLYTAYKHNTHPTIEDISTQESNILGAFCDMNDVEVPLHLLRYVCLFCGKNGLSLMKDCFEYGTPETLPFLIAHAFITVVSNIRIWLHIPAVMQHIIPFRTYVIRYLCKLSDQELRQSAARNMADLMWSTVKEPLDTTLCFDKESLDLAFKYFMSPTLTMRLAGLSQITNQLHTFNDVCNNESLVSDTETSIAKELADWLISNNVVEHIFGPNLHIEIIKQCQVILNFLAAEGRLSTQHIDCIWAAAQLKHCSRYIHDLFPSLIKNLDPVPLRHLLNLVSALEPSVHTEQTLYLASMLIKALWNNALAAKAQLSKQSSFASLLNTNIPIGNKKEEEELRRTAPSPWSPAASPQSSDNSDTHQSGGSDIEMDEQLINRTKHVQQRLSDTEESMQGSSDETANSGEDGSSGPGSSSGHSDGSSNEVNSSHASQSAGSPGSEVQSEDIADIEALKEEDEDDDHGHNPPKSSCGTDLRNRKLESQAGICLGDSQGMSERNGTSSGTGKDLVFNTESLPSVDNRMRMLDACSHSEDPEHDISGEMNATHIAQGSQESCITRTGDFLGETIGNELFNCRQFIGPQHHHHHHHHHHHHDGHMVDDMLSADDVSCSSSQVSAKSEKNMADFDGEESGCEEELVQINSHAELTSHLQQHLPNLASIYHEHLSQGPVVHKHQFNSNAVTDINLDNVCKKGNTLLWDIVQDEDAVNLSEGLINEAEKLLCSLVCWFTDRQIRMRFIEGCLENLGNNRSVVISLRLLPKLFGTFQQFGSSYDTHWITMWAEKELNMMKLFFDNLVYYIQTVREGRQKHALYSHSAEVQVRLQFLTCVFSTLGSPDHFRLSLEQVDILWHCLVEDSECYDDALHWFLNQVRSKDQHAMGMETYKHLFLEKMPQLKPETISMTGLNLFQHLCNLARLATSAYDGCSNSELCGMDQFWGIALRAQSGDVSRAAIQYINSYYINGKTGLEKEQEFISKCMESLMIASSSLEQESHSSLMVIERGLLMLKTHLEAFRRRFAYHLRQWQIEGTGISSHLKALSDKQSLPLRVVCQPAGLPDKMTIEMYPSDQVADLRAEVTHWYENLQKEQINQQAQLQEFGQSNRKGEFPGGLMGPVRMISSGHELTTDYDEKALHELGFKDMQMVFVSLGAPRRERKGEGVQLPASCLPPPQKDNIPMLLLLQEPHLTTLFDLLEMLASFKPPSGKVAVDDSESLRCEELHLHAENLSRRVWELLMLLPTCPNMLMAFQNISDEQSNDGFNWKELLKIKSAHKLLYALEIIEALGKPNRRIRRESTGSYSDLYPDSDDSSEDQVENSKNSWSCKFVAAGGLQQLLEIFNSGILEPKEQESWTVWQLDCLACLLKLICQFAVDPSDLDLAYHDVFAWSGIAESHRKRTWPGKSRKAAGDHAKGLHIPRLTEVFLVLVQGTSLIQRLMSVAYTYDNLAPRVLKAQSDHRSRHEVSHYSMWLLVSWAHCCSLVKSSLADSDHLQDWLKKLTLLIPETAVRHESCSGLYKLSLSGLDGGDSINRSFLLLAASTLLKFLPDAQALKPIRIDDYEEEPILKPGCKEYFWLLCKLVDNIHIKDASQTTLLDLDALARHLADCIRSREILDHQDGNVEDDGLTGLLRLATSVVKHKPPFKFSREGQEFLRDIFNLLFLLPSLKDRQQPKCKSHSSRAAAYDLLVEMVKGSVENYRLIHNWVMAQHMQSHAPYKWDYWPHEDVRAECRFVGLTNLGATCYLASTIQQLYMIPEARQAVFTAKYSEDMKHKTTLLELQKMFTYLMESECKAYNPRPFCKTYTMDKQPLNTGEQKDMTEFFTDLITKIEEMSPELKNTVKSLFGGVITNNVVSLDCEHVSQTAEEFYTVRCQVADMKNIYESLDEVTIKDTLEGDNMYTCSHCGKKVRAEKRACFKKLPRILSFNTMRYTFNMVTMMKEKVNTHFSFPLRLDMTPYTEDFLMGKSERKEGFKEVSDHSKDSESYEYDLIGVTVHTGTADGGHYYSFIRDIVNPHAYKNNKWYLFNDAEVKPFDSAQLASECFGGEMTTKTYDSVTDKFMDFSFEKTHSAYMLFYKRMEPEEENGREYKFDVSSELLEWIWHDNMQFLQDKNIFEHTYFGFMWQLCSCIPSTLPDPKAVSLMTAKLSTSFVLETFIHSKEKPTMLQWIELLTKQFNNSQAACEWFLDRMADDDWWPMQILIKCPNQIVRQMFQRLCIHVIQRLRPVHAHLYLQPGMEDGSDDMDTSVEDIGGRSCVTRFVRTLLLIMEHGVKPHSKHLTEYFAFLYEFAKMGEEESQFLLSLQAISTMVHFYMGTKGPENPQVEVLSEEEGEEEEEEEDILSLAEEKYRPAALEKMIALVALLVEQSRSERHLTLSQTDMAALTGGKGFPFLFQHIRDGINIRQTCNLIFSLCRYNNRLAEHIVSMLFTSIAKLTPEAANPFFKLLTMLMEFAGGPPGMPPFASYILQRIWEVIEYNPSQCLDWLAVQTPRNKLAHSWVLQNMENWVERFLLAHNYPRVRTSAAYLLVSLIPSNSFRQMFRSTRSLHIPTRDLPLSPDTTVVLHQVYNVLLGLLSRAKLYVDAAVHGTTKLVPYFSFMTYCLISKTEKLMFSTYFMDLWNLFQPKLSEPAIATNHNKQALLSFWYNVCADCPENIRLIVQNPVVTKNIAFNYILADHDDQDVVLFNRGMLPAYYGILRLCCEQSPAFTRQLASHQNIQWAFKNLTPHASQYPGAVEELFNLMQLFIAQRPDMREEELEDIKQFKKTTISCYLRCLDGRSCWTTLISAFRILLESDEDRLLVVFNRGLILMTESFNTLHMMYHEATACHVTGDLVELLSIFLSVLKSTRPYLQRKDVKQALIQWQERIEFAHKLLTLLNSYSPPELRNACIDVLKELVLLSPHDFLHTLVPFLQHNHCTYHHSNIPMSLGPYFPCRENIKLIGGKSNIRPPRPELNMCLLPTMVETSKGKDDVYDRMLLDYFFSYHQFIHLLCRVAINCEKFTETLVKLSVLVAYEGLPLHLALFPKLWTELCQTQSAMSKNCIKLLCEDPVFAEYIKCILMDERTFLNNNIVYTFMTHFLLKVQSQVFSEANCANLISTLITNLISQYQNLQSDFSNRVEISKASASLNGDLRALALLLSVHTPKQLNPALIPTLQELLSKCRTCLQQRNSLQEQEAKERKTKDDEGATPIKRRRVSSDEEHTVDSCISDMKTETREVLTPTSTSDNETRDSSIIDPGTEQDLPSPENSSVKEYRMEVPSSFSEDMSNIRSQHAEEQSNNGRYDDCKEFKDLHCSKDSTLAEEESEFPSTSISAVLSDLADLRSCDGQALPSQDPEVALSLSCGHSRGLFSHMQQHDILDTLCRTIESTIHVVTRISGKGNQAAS

Cc1cccc2nc(CCNC(=O)CCl)cn12.Cl
inactive: USP34 -0.19 | USP36 -0.179 | USP38 -0.0583 | USP39 0.203 | USP4 -0.184

From the supplement of paper PMC11732987, “Enantioselective OTUD7B fragment discovery through chemoproteomics screening and high-throughput optimisation” (Communications Chemistry, 2025)
